Consider 40 compounds from PubChem BioAssay (EPA / NIEHS).

Activity calls are given as the source filed them. Rule for the calls: active = hit-call score of the fitted dose curve at least 0.9, where 1 is the maximum; inactive = score below 0.9.

This assay can be described thus: ATG_BRE_CIS: Attagene CIS-FACTORIAL HepG2 Assay for human Bone Morphogenetic Protein (BMP) Response Element (BRE) (AID 2282933). Particulars: HepG2 BMP response element reporter, Attagene transcription factor profiling; actives raise or lower the signal. On the procedure: ATG_CIS is a cell-based, multiplexed-readout assay that uses HepG2, a human liver cell line, with measurements taken at 24 hours after chemical dosing in a 24-well plate.ATG_BRE_CIS is one of 52 assay component(s) measured or calculated from the ATG_CIS assay. It is designed to make measurements of mRNA induction, a form of inducible reporter, as detected with fluorescence intensity signals by Reverse transcription polymerase chain reaction (RT-PCR) and Capillary electrophoresis technology.Data from the assay component ATG_BRE_CIS was analyzed into 1 assay endpoint. This assay endpoint, ATG_BRE_CIS, was analyzed with bidirectional fitting relative to DMSO as the negative control and baseline of activity. Using a type of inducible reporter, measures of mRNA for gain or loss-of-signal activity can be used to understand the reporter gene at the transcription factor-level as they relate to the gene SMAD1. Furthermore, this assay endpoint can be referred to as a primary readout, because this assay has produced multiple assay endpoints where this one serves a reporter gene function. To generalize the intended target to other relatable targets, this assay endpoint is annotated to the dna binding intended target family, where the subfamily is Smad protein.
Human liver HepG2 cells are transiently transfected with multiple reporter transcription units (MRTUs) in 6-well plates using FuGene 6 reagent (Roche; 3 ml FuGene/1 mg DNA). The MRTU constructs are regulated by a cis-regulating element (promoter). […] A major difference between the CIS and TRANS system is that in CIS activities of endogenous TFs are measured, whereas the TRANS assay evaluates changes in activities of exogenous, chimeric NR-Gal4 proteins. […] At the end of 24 hour incubation, total RNA was isolated using TriZol reagent (Invitrogen). The isolated RNA is then reverse-transcribed using oligo(dT) primer and Mo-MLV reverse transcriptase (Invitrogen) with DNAse I (Ambion) treatment for 30 min. The one-tenth of the produced cDNA was amplified by PCR using Taq DNA polymerase (Invitrogen) and two reporter sequence-specific primers. The PCR products were fluorescently labeled by primer extension with 6-arboxyfluorescein (6-FAM) 5'-labeled reporter sequence-specific primer (2 min at 95 C, 20 s at 68 C and 10 min at 72 C) and these products were digested with 5U of HpaI (New England Biolabs) for 2h at 37 C. The fragments were purified using Qiaquick PCR columns (Qiagen), analyzed on an ABI 3130xL genetic analyzer (Applied Biosystems) with peak positions identified by using a set of X-rhodamine (ROX)-labeled MapMarker1000 molecular weight standards (BioVentures). The raw capillary electrophoresis data was processed using Attagraph software (Attagene).
In the case of `Nc1ncn([C@@H]2O[C@H](CO)[C@@H](O)[C@H]2O)c(=O)n1`, the compound was called inactive.

As a reminder, the AC50 is the concentration at which the activity in the assay is half-maximal. Take `c1ccc(CCCc2ccncc2)cc1`: the concentration at half-maximal activity (AC50) is 93.3 µM (active).

Take `c1ccc(CNCc2ccccc2)cc1`: the result was inactive.

With `[Cl][Bi]([Cl])([c]1ccccc1)([c]1ccccc1)[c]1ccccc1`, the AC50 is 6.21 µM (active).

For `COc1ccc(NC(C)=O)cc1N`, the outcome was inactive.

Turning to `O=Cc1ccc(CO)o1`, the compound was called inactive.

For the compound `O=C(O)c1cc(Cl)cc([N+](=O)[O-])c1Cl`, the result was inactive.

As for `O=CN1CCCCC1`, the outcome was inactive.

For the compound `O=[N+]([O-])c1ccc(CO)cc1`, the call was inactive.

For the compound `CC(=O)OC1C2(C)CCC(C2)C1(C)C` (stereo not given), the compound was called inactive.

Consider `CC(C)(C)C1CCCCC1=O` (stereo not given), for which the result was inactive.

With `CCCCCCCCCCOC(C)=O`, the result was inactive.

Consider `COC(=O)c1ccc2cc(C(=O)OC)ccc2c1`, for which the compound was called inactive.

Take `CC1=CC[C@H]2C[C@@H]1C2(C)C`: the compound was classed as inactive.

Turning to `CC(CC=O)c1ccccc1` (stereo not given), the compound was called inactive.

Consider `Cc1oncc1C(=O)Nc1ccc(C(F)(F)F)cc1`, for which the AC50 was 127 µM (active).

As for `C=C(C)c1cccc(C(C)(C)N=C=O)c1`, the outcome was inactive.

`Cc1cccc(OCCOc2cccc(C)c2)c1`: the compound was called inactive.

Regarding `Cc1c(C)c([N+](=O)[O-])c(C(C)(C)C)c([N+](=O)[O-])c1C`, the compound was classed as inactive.

Take `O=C(Oc1ccccc1)c1ccc2ccccc2c1O`: the AC50 was 76.2 µM (active).

For `CC(C)c1ccc2c(c1)CC[C@H]1[C@](C)(CN)CCC[C@]21C`, the AC50 is 5.7 µM (active).

On to `C=C1[C@H]2CC[C@@H]3[C@H]2C(C)(C)CCC[C@]13C`, for which the outcome was inactive.

Turning to `CC(C)(C)c1ccc(N)cc1`, the outcome was inactive.

With `O=C(Nc1ccccc1SSc1ccccc1NC(=O)c1ccccc1)c1ccccc1`, the outcome was inactive.

As for `C(=CC=Nc1ccccc1)C=CNc1ccccc1`, the outcome was inactive.

As for `CC(C)c1ccc2cc(C(C)C)ccc2c1`, the compound was classed as inactive.

`CC=CCO`: the call was inactive.

Consider `CC1=Nc2ccc3ccccc3c2C1(C)C`, for which the AC50 is 65.7 µM (active).

With `CCCCCCCCCCCCCOP(=O)(O)O`, the result was inactive.

For `COC(F)(F)C(F)(C(F)(F)F)C(F)(F)F`, the call was inactive.

Consider `O=C1OC(=O)c2cc(Oc3ccc4c(c3)C(=O)OC4=O)ccc21`, for which the outcome was inactive.

Turning to `Cc1ccc2c(c1)C(=O)c1ccccc1C2=O`, the compound was classed as inactive.

In the case of `CC(C)(C)c1n[nH]c(=O)n(N)c1=O`, the result was inactive.

In the case of `c1cc(N(CC2CO2)CC2CO2)ccc1OCC1CO1` (stereo not given), the compound was called inactive.

Regarding `CCOC(=O)N1CCC(=C2c3ccc(Cl)cc3CCc3cccnc32)CC1`, the outcome was inactive.

With `NNC(=O)c1cccc(C(=O)NN)c1`, the call was inactive.

As to `CCCOCCOCCOCCO`, the compound was classed as inactive.

In the case of `CCCC(=O)OCc1ccccc1`, the result was inactive.

For `CCCCCCCC(C)=O`, the outcome was inactive.

Turning to `C=C[C@](C)(O)CC[C@@H]1[C@@]2(C)CCCC(C)(C)[C@@H]2CC[C@@]1(C)O`, the result was inactive.
